Reference: the supplement of paper PMC10849652
Of roughly 8,800 targets only a part is listed; those with a hit were picked by preference. About 0.5% of all pairs of compound and target were hits. Values without a mark were called inactive.

How the values were obtained:
Experiment in all cases: log2 fold change, soluble protein after heating vs DMSO (PISA); higher = thermal stabilisation; K562 lysate, 10 uM; active = over 0.2 and 3.5 SD of the protein, either way, in both replicates (recomputed)
alvocidib = compound: CN1CC[C@H](c2c(O)cc(O)c3c(=O)cc(-c4ccccc4Cl)oc23)[C@H](O)C1 [alvocidib]
Method in brief: (§1)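 Values give the log-two fold change in thermal stability against solvent controls, from duplicates. Crude K562 extract at 1 mg/mL protein, made by dounce homogenisation in PBS pH 7.4 with 1 mM MgCl2, was treated with 10 μM compound for 30 min. After 3 min heating across 48°C-58°C, aliquots were pooled, adjusted to 0.5% NP-40 at 4°C and centrifuged at 21,000xg for 90 min. The supernatant was measured by TMTpro 16plex LC-MS/MS with channel sums equalised.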

Tubastatin A = compound: CN1CCc2c(c3ccccc3n2Cc2ccc(C(=O)NO)cc2)C1 [Tubastatin A]
Method in brief: as §1

[1] = compound: CNC(=O)C1=CC=CC=C1NC2=NC(=NC=C2Cl)NC3=C(C=C(C=C3)N4CCOCC4)OC
Method in brief: as §1

defactinib = compound: CNC(=O)c1ccc(Nc2ncc(C(F)(F)F)c(NCc3nccnc3N(C)S(C)(=O)=O)n2)cc1 [defactinib]
Method in brief: as §1

[2] = compound: CNc1nc(-c2ccc3c(N)n[nH]c3c2)cc(N2C[C@@H](C(=O)NC3CCCCC3)CC[C@H]2C)n1
Method in brief: as §1

encorafenib = compound: COC(=O)N[C@@H](C)CNc1nccc(-c2cn(C(C)C)nc2-c2cc(Cl)cc(NS(C)(=O)=O)c2F)n1 [encorafenib]
Method in brief: as §1

[3] = compound: COC(=O)[C@H](CCSC)NC(=O)C1=C(C=C(C=C1)NC[C@H](CS)N)C2=CC=CC=C2
Method in brief: as §1

alisertib = compound: COc1cc(Nc2ncc3c(n2)-c2ccc(Cl)cc2C(c2c(F)cccc2OC)=NC3)ccc1C(=O)O [alisertib]
Method in brief: as §1

[4] = compound: COc1cc2nc(-c3cc(F)ccc3O)nc(N[C@@H]3CNC[C@H]3C(C)(C)O)c2cc1OC
Method in brief: as §1

gefitinib = compound: COc1cc2ncnc(Nc3ccc(F)c(Cl)c3)c2cc1OCCCN1CCOCC1 [gefitinib]
Method in brief: as §1

lapatinib = compound: CS(=O)(=O)CCNCc1ccc(-c2ccc3ncnc(Nc4ccc(OCc5cccc(F)c5)c(Cl)c4)c3c2)o1 [lapatinib]
Method in brief: as §1

pictilisib = compound: CS(=O)(=O)N1CCN(Cc2cc3nc(-c4cccc5[nH]ncc45)nc(N4CCOCC4)c3s2)CC1 [pictilisib]
Method in brief: as §1

crizotinib = compound: C[C@@H](Oc1cc(-c2cnn(C3CCNCC3)c2)cnc1N)c1c(Cl)ccc(F)c1Cl [crizotinib]
Method in brief: as §1

[5] = compound: C[C@H](C1=CC=C(C=C1)C(=O)NC2=C3C=CNC3=NC=C2)N
Method in brief: as §1

duvelisib = compound: C[C@H](Nc1ncnc2nc[nH]c12)c1cc2cccc(Cl)c2c(=O)n1-c1ccccc1 [duvelisib]
Method in brief: as §1

gandotinib = compound: Cc1cc(Nc2cc(CN3CCOCC3)c3nc(C)c(Cc4ccc(Cl)cc4F)n3n2)n[nH]1 [gandotinib]
Method in brief: as §1

tozasertib = compound: Cc1cc(Nc2cc(N3CCN(C)CC3)nc(Sc3ccc(NC(=O)C4CC4)cc3)n2)n[nH]1 [tozasertib]
Method in brief: as §1

doramapimod = compound: Cc1ccc(-n2nc(C(C)(C)C)cc2NC(=O)Nc2ccc(OCCN3CCOCC3)c3ccccc23)cc1 [doramapimod]
Method in brief: as §1

bafetinib = compound: Cc1ccc(NC(=O)c2ccc(CN3CC[C@H](N(C)C)C3)c(C(F)(F)F)c2)cc1Nc1nccc(-c2cncnc2)n1 [bafetinib]
Method in brief: as §1

[6] = compound: Cc1cccc(CC(=O)N2CCc3c2ccc(-c2cn(C)c4ncnc(N)c24)c3F)n1
Method in brief: as §1

Chain of UniProt P23443 (P23443 whole entry, looked up): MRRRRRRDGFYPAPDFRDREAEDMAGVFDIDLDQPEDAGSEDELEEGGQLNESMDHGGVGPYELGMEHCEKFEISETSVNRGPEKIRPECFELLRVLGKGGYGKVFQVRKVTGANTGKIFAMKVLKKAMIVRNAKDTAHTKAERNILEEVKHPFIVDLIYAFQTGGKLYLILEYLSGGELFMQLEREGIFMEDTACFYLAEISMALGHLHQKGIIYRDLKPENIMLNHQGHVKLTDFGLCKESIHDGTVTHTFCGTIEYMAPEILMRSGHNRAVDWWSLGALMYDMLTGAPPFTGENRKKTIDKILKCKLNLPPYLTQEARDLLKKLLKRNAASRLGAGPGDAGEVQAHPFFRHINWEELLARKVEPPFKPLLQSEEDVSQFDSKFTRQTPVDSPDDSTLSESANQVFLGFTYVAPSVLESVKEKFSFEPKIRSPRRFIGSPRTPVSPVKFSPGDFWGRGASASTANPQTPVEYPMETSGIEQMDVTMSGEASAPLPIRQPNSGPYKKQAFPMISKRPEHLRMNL
Chain of UniProt Q15287 (Q15287 whole entry, looked up): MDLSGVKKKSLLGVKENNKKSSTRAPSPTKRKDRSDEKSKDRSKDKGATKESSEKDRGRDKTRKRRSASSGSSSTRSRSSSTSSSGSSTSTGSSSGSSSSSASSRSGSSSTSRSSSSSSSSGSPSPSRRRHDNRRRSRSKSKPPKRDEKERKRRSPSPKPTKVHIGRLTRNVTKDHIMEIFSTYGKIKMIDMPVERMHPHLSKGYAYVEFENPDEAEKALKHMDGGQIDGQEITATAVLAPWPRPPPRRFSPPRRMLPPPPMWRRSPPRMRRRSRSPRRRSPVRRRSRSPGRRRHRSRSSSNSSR
Chain of UniProt O94762 (O94762 whole entry, looked up): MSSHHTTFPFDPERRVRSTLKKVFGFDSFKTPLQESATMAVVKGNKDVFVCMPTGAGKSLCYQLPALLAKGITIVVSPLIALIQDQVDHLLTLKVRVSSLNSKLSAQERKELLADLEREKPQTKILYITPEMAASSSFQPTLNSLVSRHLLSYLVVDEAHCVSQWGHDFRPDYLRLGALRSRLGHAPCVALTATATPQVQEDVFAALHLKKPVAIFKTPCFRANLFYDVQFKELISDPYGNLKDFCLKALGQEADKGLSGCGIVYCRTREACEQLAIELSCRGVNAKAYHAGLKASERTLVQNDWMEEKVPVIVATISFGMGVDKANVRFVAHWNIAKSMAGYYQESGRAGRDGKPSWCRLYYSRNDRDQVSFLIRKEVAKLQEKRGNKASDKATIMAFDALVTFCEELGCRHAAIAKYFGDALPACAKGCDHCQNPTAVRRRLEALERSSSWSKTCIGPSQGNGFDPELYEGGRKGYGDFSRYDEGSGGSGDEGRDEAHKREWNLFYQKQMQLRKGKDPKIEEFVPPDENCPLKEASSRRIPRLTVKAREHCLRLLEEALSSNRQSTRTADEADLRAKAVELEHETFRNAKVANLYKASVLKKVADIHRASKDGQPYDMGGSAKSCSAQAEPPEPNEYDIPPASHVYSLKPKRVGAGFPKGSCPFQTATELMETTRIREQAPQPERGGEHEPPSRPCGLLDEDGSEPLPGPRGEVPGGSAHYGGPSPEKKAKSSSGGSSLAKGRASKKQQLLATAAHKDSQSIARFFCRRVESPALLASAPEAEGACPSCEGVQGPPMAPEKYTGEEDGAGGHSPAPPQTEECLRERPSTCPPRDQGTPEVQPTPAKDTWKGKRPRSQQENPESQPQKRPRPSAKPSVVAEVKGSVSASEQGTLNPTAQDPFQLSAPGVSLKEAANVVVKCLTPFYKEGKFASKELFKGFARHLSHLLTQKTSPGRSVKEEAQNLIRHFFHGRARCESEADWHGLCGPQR
Chain of UniProt Q15283 (Q15283 whole entry, looked up): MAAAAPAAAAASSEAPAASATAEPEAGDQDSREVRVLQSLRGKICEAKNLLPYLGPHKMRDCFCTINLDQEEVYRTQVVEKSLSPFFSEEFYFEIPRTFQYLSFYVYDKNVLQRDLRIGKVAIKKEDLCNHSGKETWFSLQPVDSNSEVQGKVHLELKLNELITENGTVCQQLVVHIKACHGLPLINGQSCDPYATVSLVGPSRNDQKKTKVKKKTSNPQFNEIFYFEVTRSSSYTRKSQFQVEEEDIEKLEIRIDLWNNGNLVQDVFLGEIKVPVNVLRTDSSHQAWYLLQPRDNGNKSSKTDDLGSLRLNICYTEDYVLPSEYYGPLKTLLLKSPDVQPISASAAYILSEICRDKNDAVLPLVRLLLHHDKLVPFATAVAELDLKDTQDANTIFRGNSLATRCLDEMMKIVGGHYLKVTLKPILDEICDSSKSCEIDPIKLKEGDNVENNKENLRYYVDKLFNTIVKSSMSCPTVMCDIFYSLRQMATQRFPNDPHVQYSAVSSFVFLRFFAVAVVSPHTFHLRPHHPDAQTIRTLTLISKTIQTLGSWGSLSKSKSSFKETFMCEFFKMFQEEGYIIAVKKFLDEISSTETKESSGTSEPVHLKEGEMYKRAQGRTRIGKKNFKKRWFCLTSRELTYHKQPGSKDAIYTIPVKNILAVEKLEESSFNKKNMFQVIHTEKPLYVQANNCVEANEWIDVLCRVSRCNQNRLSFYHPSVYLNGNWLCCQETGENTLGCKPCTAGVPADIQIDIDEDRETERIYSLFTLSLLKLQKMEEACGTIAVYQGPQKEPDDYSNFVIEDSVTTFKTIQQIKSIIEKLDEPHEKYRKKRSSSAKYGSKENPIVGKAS
Chain of UniProt Q8TBN0 (Q8TBN0 whole entry, looked up): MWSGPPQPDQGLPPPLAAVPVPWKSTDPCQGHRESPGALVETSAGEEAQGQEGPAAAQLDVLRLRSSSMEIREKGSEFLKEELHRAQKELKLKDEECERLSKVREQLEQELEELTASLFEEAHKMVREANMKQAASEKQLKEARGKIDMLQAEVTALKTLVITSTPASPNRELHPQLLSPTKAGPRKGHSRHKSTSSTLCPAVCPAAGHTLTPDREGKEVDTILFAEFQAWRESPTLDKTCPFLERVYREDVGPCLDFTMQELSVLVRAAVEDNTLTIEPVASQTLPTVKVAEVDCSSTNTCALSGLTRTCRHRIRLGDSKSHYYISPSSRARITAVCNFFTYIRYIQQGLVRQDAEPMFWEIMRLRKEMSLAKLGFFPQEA
Chain of UniProt Q86X10 (Q86X10 whole entry, looked up): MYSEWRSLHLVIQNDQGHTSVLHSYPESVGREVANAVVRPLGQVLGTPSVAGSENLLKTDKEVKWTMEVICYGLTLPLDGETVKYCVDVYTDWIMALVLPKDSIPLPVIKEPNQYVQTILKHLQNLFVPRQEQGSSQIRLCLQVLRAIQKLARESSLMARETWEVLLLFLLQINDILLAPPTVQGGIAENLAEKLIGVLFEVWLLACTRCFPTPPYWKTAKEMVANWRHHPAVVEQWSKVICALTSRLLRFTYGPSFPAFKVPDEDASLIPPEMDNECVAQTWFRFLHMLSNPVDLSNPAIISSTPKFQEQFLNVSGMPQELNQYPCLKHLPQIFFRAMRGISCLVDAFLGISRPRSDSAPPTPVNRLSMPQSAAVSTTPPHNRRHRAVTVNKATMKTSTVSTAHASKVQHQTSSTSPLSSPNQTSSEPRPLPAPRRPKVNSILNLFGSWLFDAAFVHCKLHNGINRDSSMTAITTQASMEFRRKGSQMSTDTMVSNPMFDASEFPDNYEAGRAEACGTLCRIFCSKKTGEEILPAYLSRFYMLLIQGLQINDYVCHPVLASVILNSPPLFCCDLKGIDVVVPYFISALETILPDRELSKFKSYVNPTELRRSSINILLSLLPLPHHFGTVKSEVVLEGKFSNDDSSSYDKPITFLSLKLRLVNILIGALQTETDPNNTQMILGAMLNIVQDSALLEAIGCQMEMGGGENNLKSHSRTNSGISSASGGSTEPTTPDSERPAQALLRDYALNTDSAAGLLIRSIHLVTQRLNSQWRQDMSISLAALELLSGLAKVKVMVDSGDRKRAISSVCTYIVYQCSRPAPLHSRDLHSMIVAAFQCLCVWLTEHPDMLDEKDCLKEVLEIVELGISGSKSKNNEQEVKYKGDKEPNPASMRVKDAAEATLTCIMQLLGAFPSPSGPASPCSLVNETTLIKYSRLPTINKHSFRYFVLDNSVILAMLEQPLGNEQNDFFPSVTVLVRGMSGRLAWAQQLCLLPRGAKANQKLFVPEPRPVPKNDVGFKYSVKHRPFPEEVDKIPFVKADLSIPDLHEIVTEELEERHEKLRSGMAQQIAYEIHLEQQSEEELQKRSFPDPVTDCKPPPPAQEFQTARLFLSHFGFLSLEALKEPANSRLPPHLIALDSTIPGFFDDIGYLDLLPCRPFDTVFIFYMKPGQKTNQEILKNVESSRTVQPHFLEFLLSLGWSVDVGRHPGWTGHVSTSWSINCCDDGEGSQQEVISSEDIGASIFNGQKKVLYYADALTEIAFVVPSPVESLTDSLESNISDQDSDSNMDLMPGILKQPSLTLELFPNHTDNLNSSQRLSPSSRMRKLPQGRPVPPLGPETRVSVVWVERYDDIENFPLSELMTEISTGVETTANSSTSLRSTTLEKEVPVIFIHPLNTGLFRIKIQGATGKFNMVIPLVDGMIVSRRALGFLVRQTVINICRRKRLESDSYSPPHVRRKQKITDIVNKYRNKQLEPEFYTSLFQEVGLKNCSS
Chain of UniProt Q5TBB1 (Q5TBB1 whole entry, looked up): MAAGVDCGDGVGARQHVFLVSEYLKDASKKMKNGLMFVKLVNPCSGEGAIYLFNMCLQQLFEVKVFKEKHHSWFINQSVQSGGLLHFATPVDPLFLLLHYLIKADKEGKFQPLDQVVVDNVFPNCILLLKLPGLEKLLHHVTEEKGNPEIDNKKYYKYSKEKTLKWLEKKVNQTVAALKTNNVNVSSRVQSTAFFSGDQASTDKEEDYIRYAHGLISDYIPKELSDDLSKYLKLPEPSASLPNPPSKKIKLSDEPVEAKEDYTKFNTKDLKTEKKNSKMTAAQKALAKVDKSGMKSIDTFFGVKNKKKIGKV

Target	log2 fold change (alvocidib)	log2 fold change (Tubastatin A)	log2 fold change [1]	log2 fold change (defactinib)	log2 fold change [2]	log2 fold change (encorafenib)	log2 fold change [3]	log2 fold change (alisertib)	log2 fold change [4]	log2 fold change (gefitinib)	log2 fold change (lapatinib)	log2 fold change (pictilisib)	log2 fold change (crizotinib)	log2 fold change [5]	log2 fold change (duvelisib)	log2 fold change (gandotinib)	log2 fold change (tozasertib)	log2 fold change (doramapimod)	log2 fold change (bafetinib)	log2 fold change [6]
RNPS1 (UniProt Q15287)	-0.043	0.102	0.02	-0.009	0.029	0.069	0.01	0.02	0.01	0.006	0.025	0.044	0.254 (active)	-0.02	0.038	0	0.042	-0.057	-0.009	-0.001
RNASEH2B (UniProt Q5TBB1)	0.05	-0.046	-0.003	0.092	-0.021	0.035	0.338 (active)	-0.031	-0.038	-0.031	0.001	0.039	-0.049	0.126	0.03	-0.126	0.055	0.041	0.027	-0.064
RNF213, A0A0A0MTC1	-0.003	-0.081	0.023	-0.02	-0.04	0.054	-0.061	0.013	0.012	-0.012	-0.012	-0.014	-0.064	-0.043	0.008	-0.123	0.043	0.033	-0.066	0.052
RPS6KB1 (UniProt P23443)	-0.021	-0.184	0.115	0.094	-0.013	-0.039	0.218	-0.02	0.166	0.062	0.009	0.075	0.16	-0.104	0.001	0.051	0.022	-0.05	0.006	0.177
RASA2 (UniProt Q15283)	0	-0.078	0.019	0.053	-0.064	-0.059	0.113	-0.003	-0.008	-0.003	0.026	-0.089	-0.014	-0.007	-0.045	-0.087	0.013	0.072	-0.078	0.096
RAB3IL1 (UniProt Q8TBN0)	0.027	-0.021	0.022	0.007	0.009	-0.006	-0.031	-0.013	0.039	0.014	-0.002	-0.034	-0.023	0	-0.003	-0.014	-0.004	-0.012	0.006	-0.02
RBBP7 isoform 2 (UniProt Q16576)	-0.005	-0.004	-0.021	-0.023	-0.028	0.03	-0.034	0.03	-0.003	0.002	0.002	0.027	0.008	-0.213	0.025	0.019	0.017	0.035	0.018	-0.011
RAB3IL1 (UniProt E9PK89)	-0.008	-0.025	0.023	0.123	0.005	0.047	0.024	0.032	-0.07	0	-0.025	0.063	0.039	0.045	-0.036	0.006	0.059	-0.117	-0.094	0.057
RALGAPB (UniProt Q86X10)	0.02	-0.056	-0.069	0.026	0.012	0.044	0.015	0	0.032	-0.007	0.021	-0.062	-0.088	-0.09	0.103	-0.06	0.062	0.046	-0.043	0.103
RPL27 (UniProt P61353)	0.049	0.009	-0.015	0.006	0.056	-0.015	0.012	0.006	0.006	-0.023	-0.04	0.008	0.013	0.411 (active)	0.012	-0.098	0.01	-0.034	-0.033	-0.118
RPL36AL (UniProt Q969Q0)	0.055	-0.056	0.023	0.026	-0.243 (active)	0.03	-0.08	-0.057	-0.029	-0.07	0.05	0.031	0.216	0.01	-0.033	-0.038	0.047	-0.131	0.137	0.003
RPS18 (UniProt P62269)	-0.057	0.04	-0.021	0.016	0.025	-0.022	0.054	0.013	0.001	-0.032	-0.046	0.006	-0.028	-0.186	-0.019	0.071	0.008	0.026	-0.004	0.094
RECQL5 (UniProt O94762)	0.057	-0.053	-0.071	0.068	0.074	0.225	0.016	-0.003	0.09	0.03	0.277	0.06	0.049	0.084	0.029	-0.15	0.031	-0.008	-0.062	-0.09
RAB1B (UniProt Q9H0U4)	-0.146	0.007	-0.016	-0.037	0.01	0.065	-0.058	0.047	0.003	0.064	0.021	0.053	0.031	-0.35 (active)	0.033	0.156	0.011	-0.052	-0.038	0.242 (active)
RIOK1 (UniProt Q9BRS2)	0	0.005	0.008	-0.009	0.413 (active)	0.006	-0.006	0.01	0.168	-0.019	-0.044	0.197	-0.015	0.92 (active)	0.037	-0.138	0.008	0.025	-0.056	-0.134
RBM8A (UniProt Q9Y5S9)	0.086	0.024	-0.024	0.017	-0.256	0.002	-0.069	0	-0.062	-0.024	0.01	0.017	0.135	0.277 (active)	-0.014	-0.209	0.06	-0.038	-0.017	-0.2
